Experiments:
Test in all cases: PBM binding z-score (relative to random genomic background probes); higher = stronger binding; sequences stand for … in GC…GCGATTGACAGCGTAGAATGAAGG
[1] = test system: PPARg:RXRa DBDmut IVT, anti-RXR (DBD mutation: RXRa K156A/R161A, NR concentration 270 nM, RXRa partner concentration 90 nM)
Procedure, shortened: (§1)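 For binding z-scores, the reference was random background probes on custom Agilent 4×180K protein-binding microarrays. These arrays were incubated 1 h with ligand-free nuclear receptor dimers in PBS pH 7.4, 2% milk, 0.02% Triton X-100, 1 mM DTT, 0.2 mg/mL BSA and 0.4 mg/ml salmon testes DNA. Fluorescence was scanned after antibody detection of each partner (one per run) and regression-normalized.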

[2] = test system: PPARg:RXRa IVT, anti-PPARg (NR concentration 270 nM, RXRa partner concentration 90 nM)
Procedure, shortened: as §1

[3] = test system: PPARg DBDmut:RXRa IVT, anti-PPARg (DBD mutation: PPARg1 K132A/R137A, NR concentration 270 nM, RXRa partner concentration 90 nM)
Procedure, shortened: as §1

[4] = test system: PPARg DBDmut IVT, anti-PPARg (DBD mutation: PPARg1 K132A/R137A, NR concentration 270 nM)
Procedure, shortened: as §1

[5] = test system: PPARg homodimer (NR concentration 180 nM)
Procedure, shortened: as §1

[6] = test system: PXR:RXRa (NR concentration 270 nM, RXRa partner concentration 90 nM)
Procedure, shortened: as §1

[7] = test system: PXR homodimer (NR concentration 270 nM)
Procedure, shortened: as §1

[8] = test system: RARa:RXR (NR concentration 270 nM, RXRa partner concentration 90 nM)
Procedure, shortened: as §1

[9] = test system: RARa homodimer (NR concentration 270 nM)
Procedure, shortened: as §1

[10] = test system: RARb:RXRa (NR concentration 270 nM, RXRa partner concentration 90 nM)
Procedure, shortened: as §1

AGAACAAGGGCACGCTGAGTTGATAGCAGAGTAG
PBM binding z-score [1]: 3.07 | PBM binding z-score [2]: 2.72 | PBM binding z-score [3]: 0.166 | PBM binding z-score [4]: 0.443 | PBM binding z-score [5]: 0.00636 | PBM binding z-score [6]: 0.845 | PBM binding z-score [7]: 0.17 | PBM binding z-score [8]: 0.366 | PBM binding z-score [9]: -0.312 | PBM binding z-score [10]: 2.51

CAAACAGGGTCAGCTAGGCCAGAGTAGGGACGGC
PBM binding z-score [1]: 2.12 | PBM binding z-score [2]: 2.9 | PBM binding z-score [3]: 0.368 | PBM binding z-score [4]: 0.041 | PBM binding z-score [5]: 1.74 | PBM binding z-score [6]: 2.42 | PBM binding z-score [7]: 0.185 | PBM binding z-score [8]: 3.18 | PBM binding z-score [9]: 0.11 | PBM binding z-score [10]: 3.96

TCGAGTCGGTTAGGGGCATTCAGAATGGCGTCGA
PBM binding z-score [1]: 0.464 | PBM binding z-score [2]: -0.15 | PBM binding z-score [3]: -1.37 | PBM binding z-score [4]: -1.74 | PBM binding z-score [5]: -0.435 | PBM binding z-score [6]: 0.545 | PBM binding z-score [7]: -0.165 | PBM binding z-score [8]: 0.325 | PBM binding z-score [9]: -1.4 | PBM binding z-score [10]: 0.501

CCTACTAGGCCAAAGGTCATTGATTCCAATGCTC
PBM binding z-score [1]: 6.51 | PBM binding z-score [2]: 7.41 | PBM binding z-score [3]: 1.46 | PBM binding z-score [4]: 1.49 | PBM binding z-score [5]: 3.89 | PBM binding z-score [6]: 5.56 | PBM binding z-score [7]: 2.25 | PBM binding z-score [8]: 6.39 | PBM binding z-score [9]: 2.46 | PBM binding z-score [10]: 4.79

AGCTCTAGGTAAGACTCAGTTCAGTGAAGAACGC
PBM binding z-score [1]: 2.37 | PBM binding z-score [2]: 0.56 | PBM binding z-score [3]: -0.869 | PBM binding z-score [4]: 0.622 | PBM binding z-score [5]: -0.0493 | PBM binding z-score [6]: 0.744 | PBM binding z-score [7]: 0.904 | PBM binding z-score [8]: -0.0214 | PBM binding z-score [9]: -0.00994 | PBM binding z-score [10]: -0.0595

ACAGACCGGTGAGTGAAGGTAACTCAGCTGGACG
PBM binding z-score [1]: -0.439 | PBM binding z-score [2]: -0.283 | PBM binding z-score [3]: -0.662 | PBM binding z-score [4]: -1.09 | PBM binding z-score [5]: -0.786 | PBM binding z-score [6]: -0.593 | PBM binding z-score [7]: -0.655 | PBM binding z-score [8]: -0.54 | PBM binding z-score [9]: -0.997 | PBM binding z-score [10]: -0.197

CGAACTAGGTCAGAACAGGACAGTGAAGGATGAT
PBM binding z-score [1]: 7.21 | PBM binding z-score [2]: 6.92 | PBM binding z-score [3]: 1.26 | PBM binding z-score [4]: 0.744 | PBM binding z-score [5]: 0.92 | PBM binding z-score [6]: 0.787 | PBM binding z-score [7]: -0.0517 | PBM binding z-score [8]: 0.927 | PBM binding z-score [9]: 0.693 | PBM binding z-score [10]: 2.77

CCAACTAGGTCAAGAGGTCAAAGTCCGCTTCCCG
PBM binding z-score [1]: 8.09 | PBM binding z-score [2]: 8.02 | PBM binding z-score [3]: 4.07 | PBM binding z-score [4]: 5.47 | PBM binding z-score [5]: 8.09 | PBM binding z-score [6]: 6.37 | PBM binding z-score [7]: 2.79 | PBM binding z-score [8]: 8.12 | PBM binding z-score [9]: 3.13 | PBM binding z-score [10]: 5.34

CGTCCAAGGTCATAGGAGGTCCGTGAAGACAGAT
PBM binding z-score [1]: 3.08 | PBM binding z-score [2]: 3.47 | PBM binding z-score [3]: 0.84 | PBM binding z-score [4]: 0.63 | PBM binding z-score [5]: 3.87 | PBM binding z-score [6]: 4.93 | PBM binding z-score [7]: 1.26 | PBM binding z-score [8]: 4.68 | PBM binding z-score [9]: 1.62 | PBM binding z-score [10]: 5.04

TTACCAAGGTGAAAGGTCGTTGATGCACGCCTTG
PBM binding z-score [1]: 2.84 | PBM binding z-score [2]: 4.92 | PBM binding z-score [3]: 0.117 | PBM binding z-score [4]: -0.276 | PBM binding z-score [5]: 1.41 | PBM binding z-score [6]: 3.96 | PBM binding z-score [7]: 0.351 | PBM binding z-score [8]: 5.27 | PBM binding z-score [9]: 0.055 | PBM binding z-score [10]: 3.04

ATCAAAAGGTCGACGAGGTGAGTATACACCGTTT
PBM binding z-score [1]: 0.837 | PBM binding z-score [2]: 2.54 | PBM binding z-score [3]: 1.44 | PBM binding z-score [4]: 1.18 | PBM binding z-score [5]: 2.16 | PBM binding z-score [6]: 3.22 | PBM binding z-score [7]: 0.528 | PBM binding z-score [8]: 3.88 | PBM binding z-score [9]: 1.22 | PBM binding z-score [10]: 4

CCTTACGGGTCACGAGGTTATAGCACGACGAGCG
PBM binding z-score [1]: 3.98 | PBM binding z-score [2]: 5.69 | PBM binding z-score [3]: 1.85 | PBM binding z-score [4]: 0.701 | PBM binding z-score [5]: 2.37 | PBM binding z-score [6]: 4.46 | PBM binding z-score [7]: 0.418 | PBM binding z-score [8]: 5.47 | PBM binding z-score [9]: 0.688 | PBM binding z-score [10]: 4.62
